POLI inh: blocks human DNA polymerase iota activity; hit rate 1% among 390,000; AID 588590; Pol iota fluorescent replication assay, 10 min; Q9UNA4; Potency, µM (series often up to 115 µM), inactives show at the top dose activity, negative = inhibition, actives largely listed as inhibitors
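Pol iota at 10 nM preincubated 15 min with compounds at room temperature; reaction started with fluorescent substrate, 50 nM final. Fluorescence read kinetically at 0 and 10 min; buffer-only wells as negative control.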
GLS inh: inhibitors of human glutaminase (GLS). hit rate 0.21% among 410,000. O94925. Potency, µM (doses to about 45.5 µM), for inactives: at the top dose activity change, negative = inhibition, usual class: inhibitors. GLS enzymatic activity, qHTS titration; further: on the % scale 0 is the no-effect control and ±100 the full control effect
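Glutamate formation by hKGA was monitored fluorometrically using coupled glutamate oxidase, HRP and Amplex Red. Substrate was added as 1 mM L-glutamine solution; incubation was 30 min at RT after an initial read.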
KAT2A inh: blocks human GCN5L2 histone acetyltransferase | Q92830 | Potency, µM (top dose mostly 58.9 µM), without a hit: top-dose activity change, negative = inhibition, actives largely listed as inhibitors | GCN5L2 HAT assay, ThioGlo1 CoA-SH fluorescence | hit rate 0.21% among 390,000; further: on the % scale 0 is the no-effect control and ±100 the full control effect
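Fluorescence readout, Ex340nm/Em540nm: ThioGlo1 (50uM final) reacts with free CoA thiol released as 20nM GCN5L2 acetylates H3(1-25) peptide (75uM) using acetyl-CoA (70uM). Compound and enzyme sat 15 min beforehand; 20 min room-temperature reaction.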
Pol beta inh: blocks human DNA polymerase beta activity; Pol beta primer extension/strand displacement, fluorescence kinetic; hit rate 1.3% among 340,000; P06746; AID 485314; Potency, µM (top dose mostly 114 µM), for inactives: top-dose activity change, negative = inhibition, hits mostly inhibitors; further: on the % scale 0 is the no-effect control and ±100 the full control effect
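Human Pol beta at 10 nM; strand-displacement substrate 50 nM final. Compound exposure 15 min at room temperature before start, reaction 10 min at room temperature.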
POLK inh: DNA polymerase kappa (human) inhibition; hit rate 0.53% among 400,000; AID 588579; Q9UBT6; purified Pol kappa, fluorescent DNA synthesis assay, 10 min; Potency, µM (top dose mostly 107 µM), without a hit: top-dose activity, negative = inhibition, usual class: inhibitors; further: on the % scale 0 is the no-effect control and ±100 the full control effect
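First, compounds were pin-transferred onto 10 nM Pol kappa. After 15 min at room temperature, substrate was added to 50 nM final. Fluorescence was then measured kinetically at 0 and 10 min.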
Pol eta inh: inhibitors of human DNA polymerase eta; Potency, µM (highest dose often 114 µM), inactives show at the highest dose activity change, negative = inhibition, hits mostly inhibitors; hit rate 1.2% among 390,000; recombinant Pol eta, fluorescent DNA replication assay; further: on the % scale 0 is the no-effect control and ±100 the full control effect
Target sequence (Q9Y253 whole entry, looked up): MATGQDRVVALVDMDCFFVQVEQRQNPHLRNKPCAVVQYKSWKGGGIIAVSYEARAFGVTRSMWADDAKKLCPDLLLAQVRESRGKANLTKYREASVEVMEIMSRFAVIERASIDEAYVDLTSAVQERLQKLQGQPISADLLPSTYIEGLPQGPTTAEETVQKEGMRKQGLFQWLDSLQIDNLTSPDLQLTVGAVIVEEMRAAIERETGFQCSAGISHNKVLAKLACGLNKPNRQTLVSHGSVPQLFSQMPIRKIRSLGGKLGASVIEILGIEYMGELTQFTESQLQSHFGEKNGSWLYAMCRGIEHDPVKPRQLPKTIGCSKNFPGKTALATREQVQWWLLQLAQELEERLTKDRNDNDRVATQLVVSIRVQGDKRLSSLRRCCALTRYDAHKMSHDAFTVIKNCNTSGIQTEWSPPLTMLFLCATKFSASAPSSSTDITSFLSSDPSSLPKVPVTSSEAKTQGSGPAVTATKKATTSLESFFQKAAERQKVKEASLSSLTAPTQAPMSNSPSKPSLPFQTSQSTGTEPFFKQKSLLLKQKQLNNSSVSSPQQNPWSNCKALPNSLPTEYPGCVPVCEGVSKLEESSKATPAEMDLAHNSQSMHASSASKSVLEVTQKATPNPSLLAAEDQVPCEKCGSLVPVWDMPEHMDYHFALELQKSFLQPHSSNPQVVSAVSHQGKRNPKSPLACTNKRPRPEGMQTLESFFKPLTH
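Fluorescent replication assay: 50 nM final substrate added after a 15 min room-temperature compound preincubation with 10 nM enzyme. Signal taken at 0 min and again at 10 min.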
* = called active by the depositor; ? = inconclusive; nt = no result shown; ! = not active in a repeat; [ ] = remark or other dose. An excerpt weighted towards active compounds, which were near 2.4% of everything screened. The call rests on the fitted dose curve; in most records, active means well fitted inhibition curve with a large enough effect; inconclusive means small, poorly fitted or top-dose-only effect, or another doubt; inactive means no such curve, though single readings can be large or run the other way. Potency means the concentration at half of the fitted maximal effect.

SMILES	POLI inh	GLS inh	KAT2A inh	Pol beta inh	POLK inh	Pol eta inh
COc1cc(/C=C(\C#N)C(=O)Nc2cccc(C(=O)O)c2)ccc1OCc1ccc(F)cc1	?	-5%	-15%	45µM*	-11%	50µM*
CCN1/C(=C/c2ccc3ccccc3[n+]2CCCS(=O)(=O)[O-])C=Cc2cc(C)ccc21	-12%	0%	4%	-21%	-42%	-8%
Oc1ccc(/C=N/NC(=S)Nc2cccnc2)c(O)c1	7%	20%	-3%	11%	-6%	-13%
CCOc1ccccc1-c1c2cc(O)c(=O)cc-2oc2cc(O)c(O)cc12	nt	?	1%	1.6µM*	14µM*	28µM*
COc1ccc(C(=O)OC2=C(C(=O)c3ccccc3)N(C)S(=O)(=O)c3ccccc32)cc1OC	?	4%	-2%	13%	?	-8%
COc1cccc(Cn2c(=O)n(CCc3ccccc3)c(=O)c3c2c2cc(OC)ccc2n3C)c1	12%	4%	-4%	3%	-7%	-25%
COc1ccc(CNC(=O)C[C@H]2C[C@H](C(=O)N3CCCCC3)[C@@]3(C)c4[nH]c5cc(-c6ccco6)ccc5c4CCN3C2=O)cc1OC	40µM*	0%	-17%	nt	?	-16%
S=c1[nH]nc(-c2ccccn2)n1/N=C/c1ccc(Cl)c(Cl)c1	-14%	?	0%	-3%	-2%	-3%
CCOc1cc(C=NN2CCCCCC2)ccc1O	71%	11µM*	nt	nt	-15%	-17%
O=C(Nc1ccc2nn(-c3ccccc3)nc2c1)c1ccc2c(c1)OCO2	-9%	-3%	-11%	40µM*	-31%	?
Cc1ccc(Cl)cc1NC(=S)N(Cc1ccco1)C(C)c1cccs1 (stereo unspecified)	79µM*	13%	-2%	8%	-2%	-12%
COc1ccc(N2CCN(C(=O)CN3CCSc4ccccc43)CC2)cc1	13%	10%	1%	-2%	-12%[60.1 µM]	-20%
Cc1ccc(C(=O)Nc2nnc(S(=O)(=O)N3CCCc4ccccc43)s2)cc1	100%	2%	2%	?	-11%	89µM*
NN1C(=O)/C(=C\c2ccco2)SC1=S	?	-3%	-19%	7.9µM*	?	-24%
COc1cc(/C=C/C(=O)/C=C(O)/C=C/c2ccc(O)c(OC)c2)ccc1O	?	35µM*!	-8%	nt	?	-4%
COc1ccc2c(c1)CC[C@@H]1[C@@H]2CC[C@]2(C)[C@@H](NCCCCCCN3C(=O)C=CC3=O)CC[C@@H]12	nt	nt	-7%	nt	5%[19.4 µM]	nt
CCOC(=O)c1c(NC(=O)/C=C\C(=O)O)sc(C)c1-c1ccccc1	10%	1%	-1%	7%	-12%	1%
N#C/C(=C\c1ccc(-c2cc(Cl)ccc2Cl)o1)C(=O)Nc1cccc2ncccc12	nt	nt	-17%	nt	-7%[60.1 µM]	nt
C[C@@H]1NC(=O)c2cc([N+](=O)[O-])cc(I)c2OCC[C@@H](C(=O)NC(CC(=O)O)C(N)=O)NC(=O)[C@H](CCC(=O)O)NC1=O (stereo partly specified)	?	-5%	-3%	-7%	?	18µM*
CCCN1CNc2c(c(=O)[nH]c(=S)n2CCc2cc(C)cc(C)c2)C1	-19%	nt	nt	nt	-16%	nt
Cc1cccc(C(=O)OCC(=O)NCc2cccs2)c1	18%	4%	-6%	17%	-16%	1%
CN(C)c1ccc(/C=C/c2c(Cl)cnc3ccccc23)cc1	3%	nt	nt	nt	1%	nt
CC1=C(c2ccc(C)c(C)c2)S(=O)(=O)N=C1N1CCC(C(=O)NCCc2ccco2)CC1	23%	6%	-3%	7%	-8%	nt
CCOC(=O)c1c(-c2ccc(C)cc2)csc1NC(=O)c1nc(SC(C)C)ncc1Cl	23%	-1%	-15%	5%	-5%	-19%
COc1cccc(CNC(=O)c2ccc3c(c2)nc2n3CCOC2)c1OC	13%	8%	-2%	-12%	-7%[60.1 µM]	-15%
SMILES	POLI inh	GLS inh	KAT2A inh	Pol beta inh	POLK inh	Pol eta inh
N#CCC(=O)Nc1ccc(C(=O)OCC(=O)NC2CCCc3ccccc32)cc1 (stereo unspecified)	?	-4%	-10%	nt	-38%	40µM*
Cc1ccc(C)c(NC(=O)NNC(=O)c2cc3ccccc3cc2O)c1	35µM*	2%	?	35µM*	?	?
O=C(CC1SC(=O)N(c2ccccc2)C1=O)Nc1cccc2ccccc12 (stereo unspecified)	-16%	10µM*	-27%	2%	-17%	-16%
COc1ccc(-n2c(C)cc(/C=C3\C(=N)N4N=C(CC(=O)N5CCOCC5)SC4=NC3=O)c2C)cc1	50µM*	2%	?	0.89µM*	?	32µM*
COc1cc2c(C(=O)N3CCN(c4cccc(C(F)(F)F)c4)CC3)cn(CC(C)C)c(=O)c2cc1OC	89µM*	1%	-4%	-5%	-13%[60.1 µM]	-21%
CC(=O)c1c(C)oc2ccc(NS(=O)(=O)c3ccc(F)cc3C)cc12	35%	-6%	-4%	14%	0%	-10%
Cc1ccc(C)c(N2CCN(C(c3ccccc3)c3nnc(-c4ccccc4F)o3)CC2)c1 (stereo unspecified)	-4%	-6%	-14%	-22%	4%	-26%
C#CCOc1ccc(-c2nnc(Nc3cccc(C)c3)c3ccccc23)cc1	?	13%	-17%	0%	89µM*	-7%
COc1ccc(/C=C2\CCCc3c2nc2ccccc2c3C(=O)O)cc1OC	nt	nt	-25%	-20%	nt	nt
Cc1ccc(C(=O)ONc2ccc(N=NC(=O)c3ccccc3O)cc2)cc1	2%	7%	?	7%	-21%	8.9µM*
CCOC(=O)c1ccc(S(=O)(=O)N2CCN(c3nc(-c4cccs4)nc4ccccc34)CC2)cc1	?	nt	nt	nt	-18%	nt
COc1cccc(NC(=O)Cn2c(=O)n(-c3ccccc3)c(=O)c3ccc(C(=O)NCc4ccc5c(c4)OCO5)cc32)c1	2%	0%	-6%	-22%	-18%	-4%
CCCS(=O)(=O)c1c(S(=O)(=O)CCC)c2cc(C(C)(C)C)ccn2c1C(=O)c1ccc(OC)c(OC)c1	-2%	-6%	2%	0%	11%	3%
COCCCNC(=O)c1[nH]c2cc(OC)ccc2c1Sc1ccc(C)cc1	15%	3%	-12%	0%	3%	-13%
CCOC(=O)c1cc(S(=O)(=O)Nc2ccc(C)cc2Cl)[nH]n1	-18%	-2%	-10%	-15%	2%[60.1 µM]	-2%
COc1ccc(-c2c(O)c3cc(O)cc(O)c3oc2=O)cc1	nt	nt	-1%	nt	12%[60.1 µM]	nt
COc1cc(NC(=O)CN2CCCN(S(=O)(=O)c3ccc(F)cc3)CC2)cc(OC)c1	2%	2%	3%	0%	-1%	-17%
COc1cc(/C=C/[N+](=O)[O-])ccc1OCc1cccc(C(=O)O)c1	?	18%	-14%	32µM*	25µM*	32µM*
CN(C)C(=O)c1ccc(Nc2nnc(-c3ccc(O)cc3)c3ccccc23)cc1	-4%	11µM*	0%	-6%	7%	-9%
CCC(C)Sc1oc(-c2ccco2)nc1S(=O)(=O)c1ccc(Cl)cc1 (stereo unspecified)	?	-5%	-15%	1%	0%	-1%
Nc1nc(=S)ss1	28µM*	1%	nt	nt	-12%	-2%
Cc1nnc(NC(=O)Cc2cccs2)s1	45µM*	0%	-4%	35µM*	?	?

Screening results (PubChem BioAssay)
